Structures are written as SMILES. “And” between values parts separate entries of the source, which are not always exact repeats. Identical values can stand only once. Results filed as inconclusive are left out. Entries that show only a call come without a potency. The source made the active and inactive calls. Calls follow the shape of the dose curve; as a rule, active = well fitted activation curve with a large enough effect in the repeat runs; inconclusive = weak or mixed curves; inactive = flat fitted curve, though single readings scatter.
Potency is read from the fitted curve at half-maximal effect.

A short description of this experiment: Caspase-3/7 induction in HepG2 cells by small molecules, qHTS assay (AID 1346978). Also: nearly all actives have a fitted effect of over 15% in size. The settings on record: HepG2 caspase-3/7 activation, Caspase-Glo luminescence, 17 h; series mostly up to 92.4 µM. The text has this:
National Center for Advancing Translational Sciences [NCATS] NIH Chemical Genomics Center [NCGC] U.S. Environmental Protection Agency [EPA] National Institutes of Environmental Health Sciences [NIEHS] National Toxicology Program [NTP] Assay overview: Apoptosis is a process of programmed cell death and plays a central role in the development of multicellular organisms. It is a highly regulated process and induces cell death by activating caspases, which are the members of cysteine aspartic acid-specific protease (caspase) family. Caspases involved in apoptosis are classified by their mechanism of action as initiator caspases (caspase-2, -8, -9 and -10) and executioner caspases (caspase-3, -6, and -7). Inhibition of apoptosis results in number of cancers, autoimmune diseases, inflammatory diseases and viral infection. To identify small molecule compounds that induce apoptosis, a homogeneous, luminescent Caspase-Glo 3/7 assay was used. Wild type HepG2 cells were used to screen Tox21 libraries for identifying caspase-3/7 activity inducers.
Assay Protocol Summary: HepG2 cells were dispensed at 2,000 per well in 5uL of culture medium into white solid bottom 1536-well plates (Corning Life Sciences, Corning, NY) using a Multidrop Combi (Thermo Scientific, Waltham, MA) dispenser. The assay plates were incubated at 37 C and 5% CO2 for 5hr, and then 23nL of compounds dissolved in DMSO and positive control were transferred using a Pintool station (Wako, San Diego, CA). The assay plates were incubated at 37C and 5% CO2 for 17hr. For caspase-3/7 activity read, 4uL of Caspase-Glo 3/7 reagent (Promega Corporation, Madison, WI) was added to each well of the assay plates using Flying Reagent Dispenser (FRD, Aurora Discovery, San Diego, CA) and incubated the assay plates at room temperature for 30min. The luminescence signal was quantified using a ViewLux plate reader (Perkin Elmer, Shelton, CT).
For orientation: Quantitative high-throughput screening tests each substance at several concentrations.
Consider `Cc1ccc(S(=O)(=O)O)cc1`, for which the Potency result was “inactive”.

`CC1(C)S[C@@H]2[C@H](NC(=O)[C@H](N)c3ccccc3)C(=O)N2[C@H]1C(=O)O`: the Potency result was “inactive”.

Regarding `CN1CCC[C@H]1c1cccnc1`, the Potency result was “inactive”.

Regarding `COc1cccc(O)c1O`, the Potency entry is “inactive”.

As for `CCN(Cc1c(F)cccc1Cl)c1c([N+](=O)[O-])cc(C(F)(F)F)cc1[N+](=O)[O-]`, the Potency result was “inactive”.

Turning to `COc1ccc2c(c1)c(CC(=O)O)c(C)n2C(=O)c1ccc(Cl)cc1`, the Potency entry is “inactive”.

For `NC1CCCCC1`, the Potency entry was “inactive”.

Consider `CCCCCCCCCCCC[N+](C)(C)Cc1ccccc1`, for which the Potency is 67.3 µM (active) and 66.4 µM (active).

Regarding `Nc1ccc([N+](=O)[O-])cc1O`, the Potency entry was “inactive”.

Regarding `CCCCC1(COC(=O)CCC(=O)O)C(=O)N(c2ccccc2)N(c2ccccc2)C1=O`, the Potency entry was “inactive”.

In the case of `COc1ccc2cc(S(=O)(=O)N[C@H](CC(=O)N[C@H](Cc3ccc(CN4[C@H](C)CCC[C@@H]4C)cc3)C(=O)N(C)C(C)C)c3ccc4c(c3)OCO4)ccc2c1`, the Potency is 57.9 µM (active).

Regarding `C[C@](N)(Cc1ccc(O)c(O)c1)C(=O)O`, the Potency result is “inactive”.

Take `Cc1c(C(=O)O)c(O)cc2c1C(=O)c1c(O)c([C@@H]3O[C@H](CO)[C@@H](O)[C@H](O)[C@H]3O)c(O)c(O)c1C2=O`: the Potency entry was “inactive”.

On to `COc1ccc(CN(CCN(C)C)c2ccccn2)cc1`, for which the Potency result is “inactive”.

With `NS(=O)(=O)c1cc2c(cc1Cl)NCNS2(=O)=O`, the Potency entry is “inactive”.

Take `Cc1ncc([N+](=O)[O-])n1C`: the Potency entry is “inactive”.

For the compound `O=C(O)CC(O)C(=O)O` (stereo not given), the Potency entry is “inactive”.

As for `CC12CCC(CC1)C(C)(C)O2`, the Potency result is “inactive”.

As for `CC(=O)C(=O)O`, the Potency result is “inactive”.

As for `CN1CCc2cccc3c2[C@H]1Cc1ccc(O)c(O)c1-3`, the Potency result was “inactive”.

Regarding `CCCCCCc1ccc(O)cc1O`, the Potency result is “inactive”.

As to `O=C1NC(=O)C(c2ccccc2)(c2ccccc2)N1`, the Potency entry is “inactive”.

In the case of `O=C1c2c(O)cccc2Cc2cccc(O)c21`, the Potency result was “inactive”.

Take `O=CC(=O)c1ccccc1`: the Potency entry is “inactive”.

As for `CC(C)NCC(O)c1ccc(O)c(O)c1` (stereo not given), the Potency entry was “inactive”.

For the compound `CS(=O)(=O)OCCCCOS(C)(=O)=O`, the Potency entry is “inactive”.

In the case of `O=C1OC2(c3ccccc31)c1cc(Br)c(O)c(Br)c1Oc1c2cc(Br)c(O)c1Br`, the Potency entry is “inactive”.

In the case of `Nc1ccc(S(N)(=O)=O)cc1`, the Potency result was “inactive”.

Turning to `NC(=O)c1cccnc1`, the Potency result was “inactive”.

Take `CN[C@H]1CC[C@@H](c2ccc(Cl)c(Cl)c2)c2ccccc21`: the Potency was 13.3 µM (active).

Consider `CCCc1cc(=O)[nH]c(=S)[nH]1`, for which the Potency entry is “inactive”.

Take `CN(N=O)C(=O)N[C@@H]1[C@@H](O)[C@H](O)[C@@H](CO)O[C@@H]1O`: the Potency result is “inactive”.

As to `Nc1c2c(nc3ccccc13)CCCC2`, the Potency entry is “inactive”.

`CC/C(=C(\c1ccccc1)c1ccc(OCCN(C)C)cc1)c1ccccc1`: the Potency was 27.5 µM (active) and 54.4 µM (active) and 61.1 µM (active).

Regarding `CC(=O)CCC(=O)O`, the Potency result was “inactive”.

Take `CC(C)C(=O)Nc1ccc([N+](=O)[O-])c(C(F)(F)F)c1`: the Potency entry was “inactive”.

As to `O=c1[nH]cc(F)c(=O)[nH]1`, the Potency result is “inactive”.

Turning to `CN(C)CCOC(c1ccccc1)c1ccccc1`, the Potency entry is “inactive”.

As to `CCCC[P+](CCCC)(CCCC)CCCC`, the Potency entry was “inactive”.

Turning to `O=S1(=O)OC(c2ccc(O)cc2)(c2ccc(O)cc2)c2ccccc21`, the Potency entry is “inactive”.

Source of the values: PubChem BioAssay (Tox21).
